Columns and labels:
Experiment in all cases: DAPPL (digital affinity profiling via proximity ligation, sequencing); 10 mM Tris-HCl pH 7.5, 50 mM NaCl, 1 mM DTT, 4% glycerol, room temperature, 30 min; GST-TFs on glutathione beads, 16-mer random dsDNA library, 0.1% formaldehyde crosslink after washing; high values mean tight binding
FLI1 = biological target: T1, FLI1 (Homo sapiens, UniProt Q01543 1-452); conditions: protein: recombinant; tags: N-terminal GST; dsDNA, one strand shown
T1 sequence: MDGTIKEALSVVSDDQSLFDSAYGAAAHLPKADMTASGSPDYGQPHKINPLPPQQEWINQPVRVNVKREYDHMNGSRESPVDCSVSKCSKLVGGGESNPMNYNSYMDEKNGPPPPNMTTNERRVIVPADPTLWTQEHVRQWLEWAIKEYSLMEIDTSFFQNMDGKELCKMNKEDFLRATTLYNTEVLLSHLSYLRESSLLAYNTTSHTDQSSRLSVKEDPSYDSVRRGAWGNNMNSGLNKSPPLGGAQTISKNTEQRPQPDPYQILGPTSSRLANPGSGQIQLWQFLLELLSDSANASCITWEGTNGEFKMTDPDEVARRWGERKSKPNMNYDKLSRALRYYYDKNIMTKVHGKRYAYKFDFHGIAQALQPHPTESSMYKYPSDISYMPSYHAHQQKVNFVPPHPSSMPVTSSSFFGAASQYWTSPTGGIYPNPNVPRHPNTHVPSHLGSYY
Summary of the method: (§1)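 Binding signal is defined as a hexamer's read frequency for one factor over its frequency for the tag-only sample. To obtain reads, GST-fused human transcription factors were expressed in yeast, captured on glutathione beads, barcoded with DNA and pooled with that sample. Pools met 200 nmole of a 16-mer random double-stranded DNA library in Tris/NaCl/DTT/glycerol buffer for 30 min at room temperature before washing, 0.1% formaldehyde crosslinking, proximity ligation (BsaI/T4 ligase, 1 h, 37 °C), PCR and Illumina NextSeq500 sequencing.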

ELK1 = biological target: T2, ELK1 (Homo sapiens, UniProt P19419 1-428); conditions: protein: recombinant; tags: N-terminal GST; dsDNA, one strand shown
T2 sequence: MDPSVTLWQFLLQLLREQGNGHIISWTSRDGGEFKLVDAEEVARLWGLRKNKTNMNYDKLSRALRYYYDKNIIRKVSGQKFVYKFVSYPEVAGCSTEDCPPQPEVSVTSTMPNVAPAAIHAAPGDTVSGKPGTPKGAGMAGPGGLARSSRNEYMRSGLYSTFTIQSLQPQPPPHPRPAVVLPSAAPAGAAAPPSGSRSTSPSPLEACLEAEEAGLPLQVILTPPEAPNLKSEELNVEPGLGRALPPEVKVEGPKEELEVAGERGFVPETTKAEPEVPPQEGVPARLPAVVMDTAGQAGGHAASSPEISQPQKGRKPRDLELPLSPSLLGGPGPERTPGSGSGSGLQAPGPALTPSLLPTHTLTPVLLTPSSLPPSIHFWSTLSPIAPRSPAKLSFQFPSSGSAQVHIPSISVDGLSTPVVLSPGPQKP
Summary of the method: as §1

GABPA = biological target: T3, GABPA (Homo sapiens, UniProt Q06546 1-454); conditions: protein: recombinant; tags: N-terminal GST; dsDNA, one strand shown
T3 sequence: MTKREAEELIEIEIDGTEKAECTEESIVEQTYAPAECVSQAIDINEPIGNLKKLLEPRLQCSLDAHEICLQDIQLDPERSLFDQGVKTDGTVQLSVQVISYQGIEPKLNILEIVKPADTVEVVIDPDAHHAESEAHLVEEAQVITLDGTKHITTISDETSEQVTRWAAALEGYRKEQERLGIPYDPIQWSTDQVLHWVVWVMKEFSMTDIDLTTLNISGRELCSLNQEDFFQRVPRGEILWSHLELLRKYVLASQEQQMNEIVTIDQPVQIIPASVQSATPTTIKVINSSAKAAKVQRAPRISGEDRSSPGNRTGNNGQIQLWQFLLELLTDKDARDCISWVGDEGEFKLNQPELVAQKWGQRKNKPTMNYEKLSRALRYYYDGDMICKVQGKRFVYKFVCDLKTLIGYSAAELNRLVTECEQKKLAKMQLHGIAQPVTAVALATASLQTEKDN
Summary of the method: as §1

ERG = biological target: T4, ERG (Homo sapiens, UniProt P11308 1-479); conditions: protein: recombinant; tags: N-terminal GST; dsDNA, one strand shown
T4 sequence: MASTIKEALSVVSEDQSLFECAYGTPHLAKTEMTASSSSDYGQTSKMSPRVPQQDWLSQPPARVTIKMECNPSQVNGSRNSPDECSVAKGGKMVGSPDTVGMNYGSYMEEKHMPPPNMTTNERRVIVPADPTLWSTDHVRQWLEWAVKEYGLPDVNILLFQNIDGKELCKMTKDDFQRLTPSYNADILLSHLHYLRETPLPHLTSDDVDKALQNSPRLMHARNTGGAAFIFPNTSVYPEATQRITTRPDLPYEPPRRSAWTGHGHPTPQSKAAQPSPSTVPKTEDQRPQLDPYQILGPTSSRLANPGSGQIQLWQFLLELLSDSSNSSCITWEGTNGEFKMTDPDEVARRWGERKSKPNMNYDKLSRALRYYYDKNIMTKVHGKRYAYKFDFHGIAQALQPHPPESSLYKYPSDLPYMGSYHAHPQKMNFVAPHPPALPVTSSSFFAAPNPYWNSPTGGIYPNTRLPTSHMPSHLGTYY
Summary of the method: as §1

ELF1 = ELF1 (Homo sapiens, UniProt P32519 1-619); conditions: protein: recombinant; tags: N-terminal GST; dsDNA, one strand shown
Summary of the method: as §1

EHF = biological target: T5, EHF (Homo sapiens, UniProt Q9NZC4 1-300); conditions: protein: recombinant; tags: N-terminal GST; dsDNA, one strand shown
T5 sequence: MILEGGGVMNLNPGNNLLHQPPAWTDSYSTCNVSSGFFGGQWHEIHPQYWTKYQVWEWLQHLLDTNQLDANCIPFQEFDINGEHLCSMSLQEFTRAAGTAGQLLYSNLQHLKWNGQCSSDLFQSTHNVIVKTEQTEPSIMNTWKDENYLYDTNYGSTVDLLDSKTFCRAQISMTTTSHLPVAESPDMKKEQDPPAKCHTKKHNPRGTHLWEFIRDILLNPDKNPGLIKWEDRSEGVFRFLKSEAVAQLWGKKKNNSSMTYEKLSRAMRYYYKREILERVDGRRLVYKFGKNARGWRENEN
Summary of the method: as §1

SPI1 = SPI1 (Homo sapiens, UniProt P17947 1-270); conditions: protein: recombinant; tags: N-terminal GST; dsDNA, one strand shown
Summary of the method: as §1

SPIB = SPIB (Homo sapiens, UniProt Q01892 1-262); conditions: protein: recombinant; tags: N-terminal GST; dsDNA, one strand shown
Summary of the method: as §1

ELK3 = biological target: T6, ELK3 (Homo sapiens, UniProt P41970 1-407); conditions: protein: recombinant; tags: N-terminal GST; dsDNA, one strand shown
T6 sequence: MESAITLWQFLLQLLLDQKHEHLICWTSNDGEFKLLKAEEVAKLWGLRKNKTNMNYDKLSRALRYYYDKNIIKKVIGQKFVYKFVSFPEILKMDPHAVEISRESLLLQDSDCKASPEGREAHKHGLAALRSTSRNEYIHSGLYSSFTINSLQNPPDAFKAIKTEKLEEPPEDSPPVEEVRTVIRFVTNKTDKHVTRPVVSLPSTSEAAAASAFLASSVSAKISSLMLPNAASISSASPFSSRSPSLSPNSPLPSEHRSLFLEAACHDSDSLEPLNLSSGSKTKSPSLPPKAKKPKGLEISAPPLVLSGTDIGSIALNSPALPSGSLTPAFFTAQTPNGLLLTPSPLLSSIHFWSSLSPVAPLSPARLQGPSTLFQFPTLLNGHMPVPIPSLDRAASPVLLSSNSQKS
Summary of the method: as §1

FEV = biological target: T7, FEV (Homo sapiens, UniProt Q99581 1-238); conditions: protein: recombinant; tags: N-terminal GST; dsDNA, one strand shown
T7 sequence: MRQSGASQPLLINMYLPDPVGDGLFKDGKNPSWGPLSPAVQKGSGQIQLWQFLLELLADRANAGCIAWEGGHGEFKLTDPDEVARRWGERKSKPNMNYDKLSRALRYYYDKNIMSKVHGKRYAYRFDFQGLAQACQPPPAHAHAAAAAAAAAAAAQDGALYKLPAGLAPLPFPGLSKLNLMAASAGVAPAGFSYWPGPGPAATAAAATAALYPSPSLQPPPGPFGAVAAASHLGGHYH
Summary of the method: as §1

ETV5 = ETV5 (Homo sapiens, UniProt P41161 1-510); conditions: protein: recombinant; tags: N-terminal GST; dsDNA, one strand shown
Summary of the method: as §1

HSF1 = HSF1 (Homo sapiens, UniProt Q00613 1-529); conditions: protein: recombinant; tags: N-terminal GST; chain copies: 3; dsDNA, one strand shown
Summary of the method: as §1

SPIC = biological target: T8, SPIC (Homo sapiens, UniProt Q8N5J4 1-248); conditions: protein: recombinant; tags: N-terminal GST; dsDNA, one strand shown
T8 sequence: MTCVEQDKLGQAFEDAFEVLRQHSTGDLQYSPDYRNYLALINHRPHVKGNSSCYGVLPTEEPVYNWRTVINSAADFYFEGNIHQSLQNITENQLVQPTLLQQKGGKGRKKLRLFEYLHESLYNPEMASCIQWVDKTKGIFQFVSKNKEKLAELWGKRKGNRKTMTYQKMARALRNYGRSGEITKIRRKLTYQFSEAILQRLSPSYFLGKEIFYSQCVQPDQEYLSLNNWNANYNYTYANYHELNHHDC
Summary of the method: as §1

ELF4 = ELF4 (Homo sapiens, UniProt Q99607 1-663); conditions: protein: recombinant; tags: N-terminal GST; dsDNA, one strand shown
Summary of the method: as §1

ELK4 = biological target: T9, ELK4 (Homo sapiens, UniProt P28324-2 1-405); conditions: protein: recombinant; tags: N-terminal GST; dsDNA, one strand shown
T9 sequence: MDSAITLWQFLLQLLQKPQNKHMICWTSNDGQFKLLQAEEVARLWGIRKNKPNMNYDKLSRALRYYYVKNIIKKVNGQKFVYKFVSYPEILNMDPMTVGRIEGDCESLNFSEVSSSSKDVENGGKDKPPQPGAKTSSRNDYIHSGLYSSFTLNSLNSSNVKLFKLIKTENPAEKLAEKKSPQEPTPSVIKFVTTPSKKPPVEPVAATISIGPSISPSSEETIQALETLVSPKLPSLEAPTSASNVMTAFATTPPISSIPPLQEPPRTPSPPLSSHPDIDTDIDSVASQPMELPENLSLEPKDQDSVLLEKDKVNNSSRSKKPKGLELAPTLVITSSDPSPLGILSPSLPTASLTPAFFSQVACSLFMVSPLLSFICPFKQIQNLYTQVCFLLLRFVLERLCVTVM
Summary of the method: as §1

ETV2 = biological target: T10, ETV2 (Homo sapiens, UniProt O00321 1-342); conditions: protein: recombinant; tags: N-terminal GST; dsDNA, one strand shown
T10 sequence: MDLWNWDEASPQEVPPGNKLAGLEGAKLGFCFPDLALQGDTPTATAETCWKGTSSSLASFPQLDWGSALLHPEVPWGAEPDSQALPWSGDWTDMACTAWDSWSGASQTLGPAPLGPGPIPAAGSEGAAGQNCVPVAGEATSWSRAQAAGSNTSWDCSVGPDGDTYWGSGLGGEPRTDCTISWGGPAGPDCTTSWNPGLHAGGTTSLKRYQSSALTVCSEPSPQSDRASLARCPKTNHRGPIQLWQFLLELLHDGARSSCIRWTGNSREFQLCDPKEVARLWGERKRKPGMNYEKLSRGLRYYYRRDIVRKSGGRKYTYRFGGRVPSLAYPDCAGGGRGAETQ
Summary of the method: as §1

ELF3 = biological target: T11, ELF3 (Homo sapiens, UniProt P78545 1-371); conditions: protein: recombinant; tags: N-terminal GST; dsDNA, one strand shown
T11 sequence: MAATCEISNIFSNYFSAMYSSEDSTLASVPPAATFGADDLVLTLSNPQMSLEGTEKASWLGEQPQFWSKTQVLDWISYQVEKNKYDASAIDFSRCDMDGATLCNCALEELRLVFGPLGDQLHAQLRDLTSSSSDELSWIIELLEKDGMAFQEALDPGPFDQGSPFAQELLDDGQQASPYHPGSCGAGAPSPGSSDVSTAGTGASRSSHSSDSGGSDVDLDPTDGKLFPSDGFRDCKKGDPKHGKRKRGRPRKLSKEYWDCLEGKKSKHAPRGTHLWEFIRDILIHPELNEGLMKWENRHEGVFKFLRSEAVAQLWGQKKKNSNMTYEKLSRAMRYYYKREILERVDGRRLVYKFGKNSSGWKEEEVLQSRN
Summary of the method: as §1

CRX = CRX (Homo sapiens, UniProt O43186 1-299); conditions: protein: recombinant; tags: N-terminal GST; dsDNA, one strand shown
Summary of the method: as §1

ETV1 = ETV1 (Homo sapiens, UniProt P50549 1-477); conditions: protein: recombinant; tags: N-terminal GST; dsDNA, one strand shown
Summary of the method: as §1

CRX, sequence (O43186 whole entry): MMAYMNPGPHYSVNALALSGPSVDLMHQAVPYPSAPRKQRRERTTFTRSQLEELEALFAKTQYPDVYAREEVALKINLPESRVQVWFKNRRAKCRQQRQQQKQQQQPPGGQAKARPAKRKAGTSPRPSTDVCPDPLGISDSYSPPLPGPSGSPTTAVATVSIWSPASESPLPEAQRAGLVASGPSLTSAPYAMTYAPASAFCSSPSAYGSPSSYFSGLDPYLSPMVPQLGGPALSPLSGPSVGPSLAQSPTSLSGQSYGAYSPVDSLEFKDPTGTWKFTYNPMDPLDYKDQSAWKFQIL
HSF1, sequence (Q00613 whole entry): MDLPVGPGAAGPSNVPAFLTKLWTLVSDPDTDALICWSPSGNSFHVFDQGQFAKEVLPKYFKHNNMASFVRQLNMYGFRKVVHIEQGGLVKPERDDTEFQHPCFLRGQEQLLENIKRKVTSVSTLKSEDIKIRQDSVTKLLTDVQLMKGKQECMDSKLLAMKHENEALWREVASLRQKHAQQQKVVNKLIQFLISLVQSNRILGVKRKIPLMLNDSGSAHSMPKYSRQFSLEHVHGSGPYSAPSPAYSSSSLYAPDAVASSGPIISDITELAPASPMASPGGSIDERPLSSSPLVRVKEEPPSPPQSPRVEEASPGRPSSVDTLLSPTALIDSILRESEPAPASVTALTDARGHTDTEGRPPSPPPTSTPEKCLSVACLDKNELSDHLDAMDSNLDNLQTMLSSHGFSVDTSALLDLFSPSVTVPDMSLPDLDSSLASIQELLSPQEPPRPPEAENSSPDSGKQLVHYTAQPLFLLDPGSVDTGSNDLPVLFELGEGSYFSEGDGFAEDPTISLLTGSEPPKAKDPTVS
SPIB, sequence (Q01892 whole entry): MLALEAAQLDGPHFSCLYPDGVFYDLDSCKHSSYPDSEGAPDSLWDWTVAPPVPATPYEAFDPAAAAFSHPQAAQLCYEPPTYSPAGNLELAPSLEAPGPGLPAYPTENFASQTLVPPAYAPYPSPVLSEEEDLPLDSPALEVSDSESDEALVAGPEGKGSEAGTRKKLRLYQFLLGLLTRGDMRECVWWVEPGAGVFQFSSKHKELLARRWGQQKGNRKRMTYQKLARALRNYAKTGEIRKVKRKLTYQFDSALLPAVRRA
ELF1, sequence (P32519 whole entry): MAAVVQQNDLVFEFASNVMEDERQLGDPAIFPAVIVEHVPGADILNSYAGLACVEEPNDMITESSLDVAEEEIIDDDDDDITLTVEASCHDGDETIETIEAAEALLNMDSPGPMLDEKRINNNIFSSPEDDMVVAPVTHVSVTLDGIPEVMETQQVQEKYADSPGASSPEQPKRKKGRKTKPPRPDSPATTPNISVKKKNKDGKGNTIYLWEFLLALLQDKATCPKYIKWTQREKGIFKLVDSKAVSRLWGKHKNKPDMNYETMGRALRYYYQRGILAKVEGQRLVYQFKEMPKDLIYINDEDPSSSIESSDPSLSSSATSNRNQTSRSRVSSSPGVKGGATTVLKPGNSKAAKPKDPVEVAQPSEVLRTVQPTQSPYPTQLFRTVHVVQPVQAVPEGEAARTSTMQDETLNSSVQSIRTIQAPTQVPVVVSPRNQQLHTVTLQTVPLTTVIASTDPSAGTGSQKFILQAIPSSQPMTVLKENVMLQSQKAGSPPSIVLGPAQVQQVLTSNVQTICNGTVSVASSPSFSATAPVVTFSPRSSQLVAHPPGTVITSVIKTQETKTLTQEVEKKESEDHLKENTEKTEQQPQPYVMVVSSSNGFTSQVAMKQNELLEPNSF
ETV5, sequence (P41161 whole entry): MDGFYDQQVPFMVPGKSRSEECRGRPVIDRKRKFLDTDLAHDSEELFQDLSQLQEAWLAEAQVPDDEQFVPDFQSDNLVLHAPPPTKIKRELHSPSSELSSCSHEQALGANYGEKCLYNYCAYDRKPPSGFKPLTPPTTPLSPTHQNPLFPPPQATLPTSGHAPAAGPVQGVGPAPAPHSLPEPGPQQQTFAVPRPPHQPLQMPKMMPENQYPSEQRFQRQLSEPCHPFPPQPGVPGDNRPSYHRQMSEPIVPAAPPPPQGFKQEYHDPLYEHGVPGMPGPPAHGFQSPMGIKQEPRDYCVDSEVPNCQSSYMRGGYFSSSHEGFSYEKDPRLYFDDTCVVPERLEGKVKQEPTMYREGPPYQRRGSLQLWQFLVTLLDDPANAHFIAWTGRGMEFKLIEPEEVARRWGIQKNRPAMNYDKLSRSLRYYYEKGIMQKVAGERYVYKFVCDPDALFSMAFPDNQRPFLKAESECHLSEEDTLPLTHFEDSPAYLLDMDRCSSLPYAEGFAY
ELF4, sequence (Q99607 whole entry): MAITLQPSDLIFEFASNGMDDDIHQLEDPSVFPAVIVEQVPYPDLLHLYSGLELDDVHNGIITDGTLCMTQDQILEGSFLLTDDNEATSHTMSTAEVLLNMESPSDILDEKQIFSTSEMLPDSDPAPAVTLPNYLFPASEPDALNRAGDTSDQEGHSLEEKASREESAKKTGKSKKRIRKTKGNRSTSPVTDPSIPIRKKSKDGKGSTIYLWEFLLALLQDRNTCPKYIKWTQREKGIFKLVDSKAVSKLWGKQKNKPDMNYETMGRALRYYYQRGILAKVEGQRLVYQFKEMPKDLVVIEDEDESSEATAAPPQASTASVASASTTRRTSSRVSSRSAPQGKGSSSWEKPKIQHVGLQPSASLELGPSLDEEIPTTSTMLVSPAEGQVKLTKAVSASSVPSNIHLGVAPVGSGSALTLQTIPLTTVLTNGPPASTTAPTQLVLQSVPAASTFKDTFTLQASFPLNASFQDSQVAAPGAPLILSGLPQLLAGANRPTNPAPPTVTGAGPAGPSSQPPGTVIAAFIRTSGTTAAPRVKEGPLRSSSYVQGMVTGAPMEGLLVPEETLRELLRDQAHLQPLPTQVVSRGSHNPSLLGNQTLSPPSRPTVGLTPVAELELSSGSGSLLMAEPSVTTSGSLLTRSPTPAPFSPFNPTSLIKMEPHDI
ETV1, sequence (P50549 whole entry): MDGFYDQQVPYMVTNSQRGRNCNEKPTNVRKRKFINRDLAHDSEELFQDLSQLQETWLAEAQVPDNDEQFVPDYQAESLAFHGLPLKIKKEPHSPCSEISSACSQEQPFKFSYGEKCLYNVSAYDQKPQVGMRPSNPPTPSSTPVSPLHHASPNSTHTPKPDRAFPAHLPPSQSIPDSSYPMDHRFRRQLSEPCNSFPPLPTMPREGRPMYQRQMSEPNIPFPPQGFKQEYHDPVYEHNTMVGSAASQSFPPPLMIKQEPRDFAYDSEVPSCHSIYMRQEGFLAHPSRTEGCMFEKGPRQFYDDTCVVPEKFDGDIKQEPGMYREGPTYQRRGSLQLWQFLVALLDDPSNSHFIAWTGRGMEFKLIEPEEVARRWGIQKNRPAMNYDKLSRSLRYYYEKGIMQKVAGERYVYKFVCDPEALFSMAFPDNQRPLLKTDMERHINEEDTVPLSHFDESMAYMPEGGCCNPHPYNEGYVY

## TTCCAT
FLI1
  binding signal: 1.38 fold enrichment (6-mer frequency, TF over GST control)
ELK1
  binding signal: 1.29 fold enrichment (6-mer frequency, TF over GST control)
GABPA
  binding signal: 1.22 fold enrichment (6-mer frequency, TF over GST control)
ERG
  binding signal: 1.25 fold enrichment (6-mer frequency, TF over GST control)
ELF1
  binding signal: 1.33 fold enrichment (6-mer frequency, TF over GST control)
EHF
  binding signal: 1.28 fold enrichment (6-mer frequency, TF over GST control)
SPI1
  binding signal: 1.34 fold enrichment (6-mer frequency, TF over GST control)
SPIB
  binding signal: 1.32 fold enrichment (6-mer frequency, TF over GST control)
ELK3
  binding signal: 1.28 fold enrichment (6-mer frequency, TF over GST control)
FEV
  binding signal: 1.18 fold enrichment (6-mer frequency, TF over GST control)
ETV5
  binding signal: 1.36 fold enrichment (6-mer frequency, TF over GST control)
HSF1
  binding signal: 1.74 fold enrichment (6-mer frequency, TF over GST control)
SPIC
  binding signal: 1.19 fold enrichment (6-mer frequency, TF over GST control)
ELF4
  binding signal: 1.27 fold enrichment (6-mer frequency, TF over GST control)
ELK4
  binding signal: 1.42 fold enrichment (6-mer frequency, TF over GST control)
ETV2
  binding signal: 1.23 fold enrichment (6-mer frequency, TF over GST control)
ELF3
  binding signal: 1.2 fold enrichment (6-mer frequency, TF over GST control)
CRX
  binding signal: 1.43 fold enrichment (6-mer frequency, TF over GST control)
ETV1
  binding signal: 1.25 fold enrichment (6-mer frequency, TF over GST control)
